In PubChem BioAssay one finds growth inhibition, inhibition and outcome data, which are given here for 20 compounds.

As usually defined, the inhibition is the relative decrease from the control value, in per cent.

A number with no mark means an inactive call. For some of these results: Results with a measured potency or affinity are listed apart. Calls of active or inactive are those of the source. Unless noted, how the calls were made is not given here.

Experiment [1] is described as follows: antimalarial activity against Dd2 strain (AID 2302;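 active means growth inhibition above 50% at the single 2 µM test dose, taken to imply half-maximal potency below 2 µM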;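 further: 0% = DMSO untreated growth and 100% = chloroquine plus artemisinin killed control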). Conditions: P. falciparum Dd2 in RBCs, LDH growth readout, 72 h; at 2 µM; hits give high values.
The nature of experiment [2]: HepG2 cytotoxicity, primary screen, cytotoxicity control for P. falciparum antimalarial project, cell-based, ATP luminescence (AID 2303;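 active means inhibition above 50%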;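 further: 0% = DMSO wells and 100% = digitonin-killed cells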). The settings on record: HepG2 viability, 24-48 h, at 10 µM, hits give high values.
Experiment [3] concerns the target L-lactate dehydrogenase (Plasmodium falciparum (isolate CDC / Honduras)) (UniProt Q27743). As to the kind of experiment: PfLDH activity inhibition – cell lysate, 3D7 strain, counter-screen for P. falciparum growth inhibition project (AID 2304).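 Further: 0% = vehicle and 100% = reference inhibitor.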 Conditions: P. falciparum 3D7 crude extract, LDH APAD/NBT absorbance; at 2 µM; hits give high values. On the technique in general: Counterscreens check selectivity or assay interference.

Experiment [4] is described as follows: inhibition of 3D7 malaria parasite growth – strain 3D7 (AID 2306).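 Further: 0% = DMSO wells and 100% = chloroquine plus artemisinin control wells.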 Conditions: P. falciparum 3D7 erythrocytic growth, LDH absorbance, 72 h; at 2 µM; hits give high values.
Experiment [5] concerns the target Calcium-dependent protein kinase 1 (Plasmodium falciparum (isolate 3D7)) (UniProt P62344). As to the kind of experiment: PfCDPK1 kinase inhibitors, biochemical, TCAMS library (AID 1159585; cut-off not given, nearly all actives have IC50 up to about 0.98 µM;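 further: inhibitors leave more ATP so luminescence rises with inhibition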). The settings on record: recombinant PfCDPK1, Kinase-Glo ATP depletion luminescence.
Experiment [6] has as its target Plasmodium falciparum protein kinase 6 (PK6, PF3D7_1337100) (UniProt Q8IDW1). Nature of the experiment: PfPK6 kinase inhibitors, biochemical, TCAMS library (AID 1159586). Conditions: recombinant PfPK6, Kinase-Glo ATP depletion luminescence.
Experiment [7] has as its target Protein kinase 7 (PK7), Plasmodium falciparum 3D7 (PF3D7_0213400) (UniProt Q7YTF7). As to the kind of experiment: inhibition of Plasmodium PK7 catalytic activity – biochemical, TCAMS antimalarial set, Kinase-Glo luminescence (AID 1159587). Conditions: recombinant PfPK7, Kinase-Glo ATP depletion luminescence. In general terms: Kinase-Glo measures the ATP left after a reaction by luminescence.

Experiment [8] has as its target Calcium-dependent protein kinase 4 (Plasmodium falciparum (isolate 3D7)) (UniProt Q8IBS5). As to the kind of experiment: PfCDPK4 kinase inhibitors, biochemical, TCAMS library (AID 1159588; cut-off not given, nearly all actives have IC50 up to about 0.91 µM). The settings on record: recombinant PfCDPK4, Kinase-Glo ATP depletion luminescence.

Calcium-dependent protein kinase 1 (Plasmodium falciparum (isolate 3D7)), sequence (P62344 whole entry, looked up): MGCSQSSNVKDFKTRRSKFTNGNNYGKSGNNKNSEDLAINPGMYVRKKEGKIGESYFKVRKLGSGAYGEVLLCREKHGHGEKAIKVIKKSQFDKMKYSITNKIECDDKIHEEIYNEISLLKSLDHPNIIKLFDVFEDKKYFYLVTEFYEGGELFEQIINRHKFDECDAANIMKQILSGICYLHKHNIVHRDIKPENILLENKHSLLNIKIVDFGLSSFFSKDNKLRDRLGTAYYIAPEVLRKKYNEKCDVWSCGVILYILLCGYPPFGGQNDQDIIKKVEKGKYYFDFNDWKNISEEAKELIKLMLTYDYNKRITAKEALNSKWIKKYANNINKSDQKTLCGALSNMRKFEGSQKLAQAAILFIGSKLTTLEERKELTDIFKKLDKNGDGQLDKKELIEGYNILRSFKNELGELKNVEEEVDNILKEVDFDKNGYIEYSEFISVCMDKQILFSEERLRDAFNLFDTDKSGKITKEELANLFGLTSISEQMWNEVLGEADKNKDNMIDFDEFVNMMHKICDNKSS
Plasmodium falciparum protein kinase 6 (PK6, PF3D7_1337100), sequence (Q8IDW1 1-305): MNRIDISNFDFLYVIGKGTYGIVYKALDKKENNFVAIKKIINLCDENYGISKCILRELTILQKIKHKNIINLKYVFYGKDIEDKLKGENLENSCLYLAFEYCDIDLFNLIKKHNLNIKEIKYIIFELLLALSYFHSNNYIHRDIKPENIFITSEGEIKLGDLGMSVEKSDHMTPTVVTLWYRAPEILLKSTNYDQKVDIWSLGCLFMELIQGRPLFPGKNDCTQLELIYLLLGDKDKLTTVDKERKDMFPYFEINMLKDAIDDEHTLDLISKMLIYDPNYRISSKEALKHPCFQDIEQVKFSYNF
Protein kinase 7 (PK7), Plasmodium falciparum 3D7 (PF3D7_0213400), sequence (Q7YTF7 1-343): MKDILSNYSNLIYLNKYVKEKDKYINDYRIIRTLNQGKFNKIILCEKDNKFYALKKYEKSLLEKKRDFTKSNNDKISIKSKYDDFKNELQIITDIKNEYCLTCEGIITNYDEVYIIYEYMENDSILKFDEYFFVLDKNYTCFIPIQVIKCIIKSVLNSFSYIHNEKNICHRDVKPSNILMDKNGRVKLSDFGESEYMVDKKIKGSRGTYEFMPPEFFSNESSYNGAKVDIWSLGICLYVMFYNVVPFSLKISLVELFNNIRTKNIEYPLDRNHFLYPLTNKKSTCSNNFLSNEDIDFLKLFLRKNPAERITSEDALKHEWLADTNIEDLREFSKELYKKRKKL
L-lactate dehydrogenase (Plasmodium falciparum (isolate CDC / Honduras)), sequence (Q27743 whole entry, looked up): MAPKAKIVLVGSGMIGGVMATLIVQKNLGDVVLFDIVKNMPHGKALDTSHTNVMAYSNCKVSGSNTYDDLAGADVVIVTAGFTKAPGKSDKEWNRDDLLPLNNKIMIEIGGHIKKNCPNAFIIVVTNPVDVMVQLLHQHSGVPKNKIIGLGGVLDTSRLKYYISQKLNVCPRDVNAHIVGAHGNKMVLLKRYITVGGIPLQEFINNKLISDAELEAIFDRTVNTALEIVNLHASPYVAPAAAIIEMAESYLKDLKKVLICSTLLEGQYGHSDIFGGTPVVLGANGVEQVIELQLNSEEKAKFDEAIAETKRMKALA
Calcium-dependent protein kinase 4 (Plasmodium falciparum (isolate 3D7)), sequence (Q8IBS5 whole entry, looked up): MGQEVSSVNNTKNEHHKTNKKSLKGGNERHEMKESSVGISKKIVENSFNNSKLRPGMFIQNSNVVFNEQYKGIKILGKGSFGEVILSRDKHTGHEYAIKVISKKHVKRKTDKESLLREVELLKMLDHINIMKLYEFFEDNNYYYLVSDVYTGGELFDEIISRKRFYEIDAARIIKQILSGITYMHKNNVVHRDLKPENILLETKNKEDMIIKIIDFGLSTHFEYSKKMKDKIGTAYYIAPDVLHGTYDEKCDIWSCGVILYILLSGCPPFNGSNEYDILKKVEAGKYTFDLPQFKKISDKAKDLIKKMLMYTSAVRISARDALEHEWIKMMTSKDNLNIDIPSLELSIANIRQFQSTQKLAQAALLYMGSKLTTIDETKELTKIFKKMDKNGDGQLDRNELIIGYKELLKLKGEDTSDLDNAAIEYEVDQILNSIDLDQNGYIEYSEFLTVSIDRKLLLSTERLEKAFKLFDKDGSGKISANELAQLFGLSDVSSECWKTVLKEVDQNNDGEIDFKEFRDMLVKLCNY

For `Clc1ccc2c(Cl)c(CNCCCNc3nc4ccccc4[nH]3)[nH]c2c1`, the growth inhibition was 7% in experiment [1] and 101% (active) in experiment [4]. The inhibition in experiment [2] was 38%; in experiment [3] it was -1%. Also, the result in experiment [5], in experiment [6], in experiment [7] and in experiment [8] was inactive.
Regarding `Cc1cccc2[nH]c(-c3ccc(-c4cccc(CNCCCNS(C)(=O)=O)c4)s3)nc12`, the growth inhibition in experiment [1] was 19%; in experiment [4], 99% (active). Also, the inhibition was 20% in experiment [2] and 2% in experiment [3]. In addition, the outcome in experiment [5], in experiment [6], in experiment [7] and in experiment [8] was inactive.
On to `CCc1ccc(NC(=O)c2ccc(CN3CCCN(Cc4cccs4)CC3)cc2)cc1`, for which the growth inhibition in experiment [1] was -1%; in experiment [4] it was 87% (active). For the same compound, the figures for the inhibition in experiment [2] and in experiment [3] were 57% (active) and 0%, respectively. Besides, the outcome in experiment [5], in experiment [6], in experiment [7] and in experiment [8] was inactive.
Take `O=C(Nc1ccc(-c2cccc(-c3nc4ccccc4[nH]3)c2)cc1)Nc1ccc2c(c1)OCO2`: the growth inhibition was 65% (active) in experiment [1] and 102% (active) in experiment [4]. The inhibition in experiment [2] was 55% (active); in experiment [3], 0%. Further, the outcome in experiment [5], in experiment [6], in experiment [7] and in experiment [8] was inactive.
`Cn1cnnc1Sc1ccc(CN2CCOc3ccc(C4=CCCCC4)cc3C2)o1`: the growth inhibition was 97% (active) in experiment [1] and 98% (active) in experiment [4]. The inhibition in experiment [2] is 1%; in experiment [3], 3%. Moreover, the outcome in experiment [5], in experiment [6], in experiment [7] and in experiment [8] was inactive.
As for `Cc1ccc(Cn2c(N3CCC(C(=O)NCc4ccccn4)CC3)nc3ccccc32)cc1`, the growth inhibition is 99% (active) in experiment [1] and 100% (active) in experiment [4]. Also, the inhibition in experiment [2] is -8%; in experiment [3] it was 8%. In addition, the outcome in experiment [5], in experiment [6], in experiment [7] and in experiment [8] was inactive.
For `COc1cccc(NC(=O)NC2CCN(CCCCCNC(=O)/C=C/c3ccc(Cl)c(Cl)c3)CC2)c1`, the values for the growth inhibition in experiment [1] and in experiment [4] were 8% and 102% (active), respectively. The inhibition in experiment [2] was 14%; in experiment [3] it was -1%. The result in experiment [5], in experiment [6], in experiment [7] and in experiment [8] was inactive.
As for `Cc1ccc2cc(NC(=O)CCCCCCCON3C(N)=NC(N)=NC34CCCCC4)ccc2n1`, the growth inhibition in experiment [1] is 86% (active); in experiment [4] it was 98% (active). Besides, the inhibition is 6% in experiment [2] and 3% in experiment [3]. Moreover, the outcome in experiment [5], in experiment [6], in experiment [7] and in experiment [8] was inactive.
Regarding `CCCCCCCn1c(=N)n(CC(O)c2ccc(Cl)c(Cl)c2)c2ccccc21` (stereo not given), the growth inhibition in experiment [1] was 100% (active); in experiment [4], 98% (active). The values for the inhibition in experiment [2] and in experiment [3] were 99% (active) and 2%, respectively. For the same compound, the outcome in experiment [5], in experiment [6], in experiment [7] and in experiment [8] was inactive.
Turning to `CC(C)C1C(O)=C(c2ccc3ccccc3c2)C(=O)N1Cc1ccsc1` (stereo not given), the growth inhibition was 82% (active) in experiment [1] and 88% (active) in experiment [4]. The inhibition is 11% in experiment [2] and 3% in experiment [3]. Further, the outcome in experiment [5], in experiment [6], in experiment [7] and in experiment [8] was inactive.
In the case of `N#Cc1ccc2c(c1)CN(CCC1CCC(NC(=O)c3cc4ccccc4cc3N)CC1)CC2` (stereo not given), the values for the growth inhibition in experiment [1] and in experiment [4] were 52% (active) and 80% (active), respectively. The inhibition was 5% in experiment [2] and -8% in experiment [3]. In addition, the outcome in experiment [5], in experiment [6], in experiment [7] and in experiment [8] was inactive.
On to `O=C(Nc1cccc(-c2cc3ccccc3[nH]2)c1)C1CCN(Cc2ccccc2O)CC1`, for which the results for the growth inhibition in experiment [1] and in experiment [4] were 25% and 95% (active), respectively. Further, the inhibition was 34% in experiment [2] and -1% in experiment [3]. Moreover, the outcome in experiment [5], in experiment [6], in experiment [7] and in experiment [8] was inactive.
For `COc1ccc(-n2nc(C(=O)NCCC3=CCCCC3)c3ccccc3c2=O)cc1`, the values for the growth inhibition in experiment [1] and in experiment [4] were 59% (active) and 94% (active), respectively. In addition, the inhibition is 0% in experiment [2] and -4% in experiment [3]. Also, the outcome in experiment [5], in experiment [6], in experiment [7] and in experiment [8] was inactive.
As to `Cn1c2ccccc2c2c3ccccc3c(CNC(CO)(CO)CO)cc21`, the growth inhibition is 78% (active) in experiment [1] and 96% (active) in experiment [4]. Also, the values for the inhibition in experiment [2] and in experiment [3] were 67% (active) and -1%, respectively. The result in experiment [5], in experiment [6], in experiment [7] and in experiment [8] was inactive.
Turning to `COc1ccc(O)cc1Cc1cnc2nc(N)nc(N)c2c1C`, the figures for the growth inhibition in experiment [1] and in experiment [4] were 97% (active) and 92% (active), respectively. Moreover, the figures for the inhibition in experiment [2] and in experiment [3] were 67% (active) and -2%, respectively. In addition, the outcome in experiment [5], in experiment [6], in experiment [7] and in experiment [8] was inactive.
`CCOc1cc(C(=O)NCc2cccc(C(F)(F)F)c2)ccc1-c1nc2ccc(Cl)cc2[nH]1`: the figures for the growth inhibition in experiment [1] and in experiment [4] were 31% and 88% (active), respectively. Besides, the inhibition in experiment [2] was 7%; in experiment [3], -6%. Also, the outcome in experiment [5], in experiment [6], in experiment [7] and in experiment [8] was inactive.
As for `Fc1ccc2nc(-c3ccc(-c4ccc(CNCCc5ccncc5)cc4)s3)[nH]c2c1`, the growth inhibition in experiment [1] is 100% (active); in experiment [4] it was 99% (active). The values for the inhibition in experiment [2] and in experiment [3] were 34% and -3%, respectively. In addition, the outcome in experiment [5], in experiment [6], in experiment [7] and in experiment [8] was inactive.
`O=C(/C=C/c1ccc(Cl)c(Cl)c1)NCCCCN1CCCN(C(=O)Nc2ccc(F)c(Cl)c2)CC1`: the results for the growth inhibition in experiment [1] and in experiment [4] were 2% and 87% (active), respectively. The inhibition is 69% (active) in experiment [2] and 1% in experiment [3]. Also, the result in experiment [5], in experiment [6], in experiment [7] and in experiment [8] was inactive.
With `O=C(/C=C/c1ccc(Cl)c(Cl)c1)NCC[C@@H]1C[C@H]1CCN1CCC(c2c[nH]c3ccccc23)CC1`, the growth inhibition in experiment [1] is 22%; in experiment [4], 96% (active). In addition, the results for the inhibition in experiment [2] and in experiment [3] were 98% (active) and -8%, respectively. Further, the outcome in experiment [5], in experiment [6], in experiment [7] and in experiment [8] was inactive.
Regarding `O=c1cc(NCCCNCc2cc(Cl)cc(Cl)c2OCc2ccc(Cl)cc2)[nH]c2ccccc12`, the growth inhibition in experiment [1] was 53% (active); in experiment [4] it was 98% (active). For the same compound, the inhibition in experiment [2] is 6%; in experiment [3] it was 3%. The result in experiment [5], in experiment [6], in experiment [7] and in experiment [8] was inactive.
